Most compounds without a hit are left out; they make up all but 9.4% or so of the library.
Rab9 prom act: Rab9 promoter activation; 2.8% of 320,000 active; Potency, µM (top dose mostly 9.22 µM), for inactives: at the top dose activation, negative = inhibition, most hits filed as activators; Huh7 Rab9 promoter-luciferase reporter, luminescence, 24 h; AID 485297; also: % of control where 0% means no effect; nearly all actives have a fitted effect of over 60% in size
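Rab9 promoter-driven luciferase in stably transfected Huh7 cells; 1500 cells/well rested 2 h, exposed to compound in DMSO for 24 h at 37 °C, 5% CO2. Luminescence read 10 min after adding luciferase reagent at ambient temperature.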
NPC1 prom act: activates the NPC1 promoter; Potency, µM (titrated, usually from 9.22 µM), inactives show at the top dose activation, usual class: activators; 2.4% of 320,000 active; AID 485313; Huh7 NPC1 promoter luciferase reporter, 24 h; also: % of control where 0% means no effect; nearly all actives have a fitted effect of over 60% in size
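Huh7 cells stably carrying NPC1 promoter–luciferase, plated in Opti-MEM with 10% FBS for 2 h, were exposed to compound in DMSO for 24 h at 37 °C; luciferase reagent was added for 10 min and luminescence read.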
ELG1 genotoxic: inducers of genotoxicity in HEK293T ELG1-luciferase cells; HEK293T ELG1-luciferase reporter, luminescence, 16 h; Potency, µM (highest dose often 46 µM), for inactives: at the highest dose activity change, positive = activation, most hits filed as activators; 1.3% of 330,000 active; AID 504466; also: % of control where 0% means no effect; nearly all actives have a fitted effect of over 60% in size
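HEK293T cells expressing luciferase-tagged ELG1 were exposed to compound or DMSO vehicle for 16 hr at 37 °C and 5% CO2. Luciferase activity was then measured with ONE-Glo after 30 min at room temperature.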
FLuc modulator: inhibits or activates purified firefly luciferase, miR-21 counter-screen; 6.9% of 360,000 active; Potency, µM (top dose mostly 57.5 µM), inactives show at the top dose activity change, negative = inhibition, hits mostly inhibitors; P08659; purified FLuc, Km substrates, luminescence inhibition;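 also: plate controls were vehicle for no effect and reference inhibitor for full effect; nearly all actives have a fitted effect of over 55% in size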
Target sequence (P08659 whole entry, looked up): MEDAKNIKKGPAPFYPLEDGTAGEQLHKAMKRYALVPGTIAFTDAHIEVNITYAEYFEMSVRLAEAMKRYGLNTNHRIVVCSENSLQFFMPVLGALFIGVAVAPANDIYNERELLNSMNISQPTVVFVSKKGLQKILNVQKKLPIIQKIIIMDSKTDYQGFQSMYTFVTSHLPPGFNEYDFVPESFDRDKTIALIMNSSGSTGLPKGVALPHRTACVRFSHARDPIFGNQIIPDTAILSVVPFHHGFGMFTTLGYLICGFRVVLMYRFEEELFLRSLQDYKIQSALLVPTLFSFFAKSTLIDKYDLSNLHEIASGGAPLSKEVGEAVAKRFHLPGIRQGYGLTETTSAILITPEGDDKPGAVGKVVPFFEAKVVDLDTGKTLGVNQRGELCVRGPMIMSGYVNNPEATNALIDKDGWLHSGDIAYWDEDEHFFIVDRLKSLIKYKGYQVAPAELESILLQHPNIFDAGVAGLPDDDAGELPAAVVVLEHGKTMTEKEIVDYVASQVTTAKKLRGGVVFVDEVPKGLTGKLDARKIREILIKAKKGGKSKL
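Purified P. pyralis luciferase, 10 nM final, with Km-level 10 uM D-luciferin and 10 uM ATP in 50 mM Tris acetate pH 7.5, 10 mM Mg acetate, 0.01% Tween-20, 0.05% BSA; 6-point qHTS titration about 60 µM downward; luminescence read.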
SMN2 splice enh: SMN2 splice variant enhancement; HEK293 SMN2-luciferase splicing reporter, luminescence, 30-36 h; Potency, µM (doses to about 46.1 µM), inactives show at the highest dose activity change, positive = activation, usual class: activators; 2.8% of 210,000 active; also: % of control where 0% means no effect; nearly all actives have a fitted effect of over 55% in size
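HEK293 cells carry an SMN2 minigene-luciferase reporter in which exon 7 inclusion puts luciferase in frame. Cells were seeded at 2000 cells/well, attached for 10-12 hours, then exposed to compounds for 30-36 hours at 37C before ONE-Glo luminescence.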
ELG1 repair inh: blocks ELG1-dependent DNA repair in HEK293T cells. 2.3% of 330,000 active. AID 504467. HEK293T ELG1-luciferase reporter, luminescence, 16 h; DNA damage induced by 5-fluorouridine. Potency, µM (titrated, usually from 46.1 µM), inactives show top-dose activity change, negative = inhibition, usual class: inhibitors; also: % is scaled to controls: 0 for no effect and ±100 for the full control effect; nearly all actives have a fitted effect of over 55% in size
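5-Fluorouridine DNA damage + compound/DMSO, 2,000 cells/well, 16 h, 37 °C/5% CO2. ONE-Glo, 30 min RT, luminescence. Readout = decrease in reporter signal.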
Starred values were filed as active, the others as inactive; ? = inconclusive; / = no result given; [ ] = another dose, or the depositor's remark. Calls follow the shape of the dose curve; as a rule, active = well fitted curve in the direction sought with a large enough effect; inconclusive = small, poorly fitted or top-dose-only effect, or another doubt; inactive = no such curve, though single readings can be large; an effect the other way counts as inactive or inconclusive. Potency is read from the fitted curve at half-maximal effect.

SMILES | Rab9 prom act | NPC1 prom act | ELG1 genotoxic | FLuc modulator | SMN2 splice enh | ELG1 repair inh
COc1ccc(-c2nc(SCC(=O)Nc3ccc4c(c3)OCCO4)c(-c3ccccc3)[nH]2)cc1 | / | / | / | 6µM* | -22% | /
O=C(Cc1ccccc1F)OCC(=O)N1CCc2ccccc21 | 0% | 1% | 8% | 6.7µM* | 4% | 5%
CCn1c(=O)cc(OCC(=O)NCCCN2CCC(C)CC2)c2ccccc21 | -2% | -1% | 16µM* | 0% | 25% | ?
COc1ccccc1Nc1nc(-c2c(C)[nH]c3ccccc23)cs1 | 16% | 15% | 11% | 11µM* | 14µM* | ?
Cc1ccc2cc3c(nc2c1)N(Cc1ccco1)CC3 | 1% | 6% | ? | 19µM* | -17% | 18%
O=C(/C=C/c1ccccc1)Nc1scc(-c2ccccc2)c1C(=O)O | 1.6µM* | 2.5µM* | 12% | 3µM* | 11µM* | ?
CCOC(=O)Cc1csc(NC(=O)CC)n1 | -2% | -4% | 0% | 1% | 0% | 11%
Cc1ccc(NC(=O)N2CCCc3ccccc32)cc1C | 20% | 17% | ? | 21µM* | / | ?
Cc1cc2c(cc1S(=O)(=O)Nc1cccc(Cl)c1C)OCCN2C | / | / | / | -8% | / | /
C(=N\N1CCOCC1)/c1cn(-c2ccccc2)nc1-c1ccccc1 | 6% | 12% | -1% | 24µM* | 23% | -20%
Cc1cc(CNC(=O)c2ccc3nc(Cc4ccccc4F)oc3c2)nn1C | 3.2µM* | 2.8µM* | ? | 11µM* | / | ?
COc1ccc(NS(=O)(=O)c2cccc(C(=O)N(C)CC(=O)Nc3ccc(C)cc3)c2)cc1 | -12% | -6% | -4% | 1% | / | 1%
Cc1ccc(S(=O)(=O)N2CCCC(c3nc4c(nnn4Cc4ccc(OC(F)(F)F)cc4)c(=O)[nH]3)C2)cc1 (configuration not stated) | / | / | / | 3% | -4% | /
COc1ccccc1Nc1nc(-c2sc(NC(=O)C(C)(C)C)nc2C)cs1 | -10% | -9% | -8% | ? | -55% | ?
COc1ccc(OCc2nc3ccccc3n2Cc2ccc(C(C)(C)C)cc2)cc1 | / | / | / | 9.5µM* | 11µM* | /
CC(NC(=O)c1csc2ccccc12)C1CCCO1 (configuration not stated) | 2% | 12% | ? | -11% | 15% | ?
CCCCc1ccc(NC(=S)N2CCN(C)CC2)cc1 | -2% | 8% | 0% | 15µM* | / | 1%
O=C(Cc1ccccc1)N/N=C/c1ccc2c(c1)OCO2 | 4µM* | 2.5µM* | ? | 15µM* | 16µM* | ?
COCCCNC(=O)COC(=O)c1ccc(-c2nc3ccccc3s2)s1 | ? | 23% | 14% | 5.4µM* | 13µM* | ?
Cc1ccc(/C=C(\C#N)C(=O)N2CCCC2)c(C)c1 | -6% | -14% | ? | 15µM* | 12% | ?
O=C(Nc1cccc(C(=O)N2CCN(c3ccccc3F)CC2)c1)c1nsc2ccccc12 | / | / | / | 3µM* | / | /
O=C(Nc1ccc(Br)cc1)c1ccco1 | 3.2µM* | ? | 7.1µM* | 13µM* | 11µM* | ?
CN(C)S(=O)(=O)c1cccc(-c2cn3cc(Cl)ccc3n2)c1 | 21% | 24% | ? | ? | -5% | -16%
Cc1ccc(NCc2nc3ccccc3n2C)cc1 | 0.63µM* | 1.1µM* | 1.5µM* | 3.4µM* | 2.2µM* | ?
Cc1ccc(Cc2nc3ccccc3[nH]2)cc1 | 0% | 0% | -2% | -19% | / | -7%
SMILES | Rab9 prom act | NPC1 prom act | ELG1 genotoxic | FLuc modulator | SMN2 splice enh | ELG1 repair inh
c1ccc2c[n+](Cc3ccnc4ccccc34)ccc2c1 | / | / | / | / | -13%[9.22 µM] | /
O=C(CSCSCC(=O)Nc1ccc2c(c1)OCO2)Nc1ccc2c(c1)OCO2 | -4% | -1% | -2% | 17µM* | -7% | -18%
CCCCNc1nc(C)nc2c1nc(-c1ccccc1)n2C(C)CCCN(CC)CC (configuration not stated) | / | / | / | / | -12% | /
Oc1ccc2c(c1)OCC1(O)Cc3cc(O)c(O)cc3C21 (configuration not stated) | / | / | / | / | -21% | /
O=C(Nc1nc(-c2ccccn2)cs1)c1ccc(Cl)s1 | -1% | 3% | 17% | 17µM* | -66% | ?
CCOc1ccc(-n2cc(-c3ccccc3)c3c(NCCc4ccccc4)ncnc32)cc1 | / | / | / | 2% | / | /
O=C(Nc1cccc([N+](=O)[O-])c1)c1cnccn1 | 1% | 6% | 1% | -2% | 19% | 2%
COc1cc2c(=O)c(S(=O)(=O)c3ccc(C)cc3)cn(Cc3cccc(C)c3)c2cc1OC | / | / | / | -1% | -14% | /
Cc1ccccc1-c1nc(Cc2ccccc2)no1 | ? | ? | ? | 12µM* | ? | ?
Nc1[nH]n2c(=O)cc(-c3ccccc3)nc2c1N=Nc1ccc(S(N)(=O)=O)cc1 | -15% | -3% | 0% | 9.5µM* | / | 9%
CC(C)(C)OC(=O)N1CCC(c2c(C(=O)N3CCN(c4ccc(Cl)cc4)CC3)cnn2-c2ccc(F)cc2F)CC1 | / | / | / | -7% | / | /
O=C1CCCc2cc(S(=O)(=O)N3CCCC(C(=O)NCc4ccc(Cl)cc4)C3)ccc2N1 (configuration not stated) | / | / | / | 4% | / | /
CCn1cc2c(n1)-c1c(oc(C(=O)Nc3cccc(C)c3C)c1C)CC2 | / | / | / | -2% | / | /
O=C(Cc1ccccc1)c1nc2ccccc2s1 | 2.8µM* | 2.5µM* | ? | 11µM* | 4µM* | ?
O=C(N/N=C/c1ccc(OC(F)F)cc1)C1=COCCO1 | 2µM* | 3.2µM* | ? | 8.5µM* | 11µM* | ?
COc1ccc(C(=O)Cc2cc(OC)c(OC)cc2[N+](=O)[O-])c(OC)c1 | 22% | 17% | 4% | 17µM* | 0% | 8%
C/C(=N/OCO/N=C(/C)c1ccc(F)cc1)c1ccc(F)cc1 | 10% | 0% | 5% | 3% | 8.9µM* | 10%
COc1cccc2c(N/N=C/c3ccccc3)cc(C)nc12 | -5% | 0% | -1% | 2% | / | -12%
Cc1ccccc1-c1nc(SCC(=O)NCC2CCCO2)c2c(=O)n(C)c(=O)n(C)c2n1 (configuration not stated) | / | / | / | 3% | / | /
COc1ccc(C(=O)NNC(=O)Cc2nc3ccccc3n2C)cc1 | / | / | -1% | / | / | 10%
COc1cccc(-c2nc(SCC(=O)Nc3ccc4c(c3)OCCO4)c(-c3ccccc3)[nH]2)c1 | / | / | / | 5.4µM* | -20% | /
Clc1ccc(CSc2ncnc3c2ncn3[C@@H]2CCCCO2)cc1 | / | / | / | / | -10%[9.22 µM] | /
CCOc1ccc(NC(=O)CCSc2nc(-c3ccc4c(c3)OCO4)cc(C(F)(F)F)n2)cc1 | / | / | / | 2% | -3% | /
COc1ccc(-c2cc(-c3ccc(C)cc3)n[nH]2)c(O)c1 | 1.3µM* | 1.3µM* | ? | 4.8µM* | / | ?

Screening data as filed in PubChem.
